Test [1] is described as follows: NCI Yeast Anticancer Drug Screen. Data for the rad50 strain (AID 155).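 Further: 0% = growth of vehicle-only cultures of the same strain.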 The following applies: S. cerevisiae rad50 strain growth inhibition, stronger effect = higher value; at 50.0 µM unless noted. The essentials: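 A DNA repair-deficient yeast mutant serves as the test organism; compound-induced growth inhibition is calculated against vehicle-treated cells.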
A short description of test [2]: NCI Yeast Anticancer Drug Screen. Data for the mec2-1 strain (AID 157). The following applies: S. cerevisiae mec2-1 strain, stronger effect = higher value; at 50.0 µM unless noted. The essentials:
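Growth inhibition is read against vehicle-treated controls after compound exposure of the mec2-1 yeast strain, which is defective in DNA damage repair or cell cycle control.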

The nature of test [3]: NCI Yeast Anticancer Drug Screen. Data for the sgs1 mgt1 strain (AID 161).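 Further: 0% = growth of cultures given vehicle only.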 The note with it: S. cerevisiae sgs1 mgt1 strain, stronger effect = higher value; at 50.0 µM unless noted. The gist of the method:
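This yeast growth screen uses a strain with defined DNA-repair lesions; compound-treated growth is compared with vehicle-treated growth.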

A short description of test [4]: NCI Yeast Anticancer Drug Screen. Data for the cln2 rad14 strain (AID 165).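 Further: 0% = growth equal to vehicle treated cultures.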 The note with it: S. cerevisiae cln2 rad14 strain, stronger effect = higher value; at 50.0 µM unless noted. The gist of the method: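 Growth inhibition, relative to vehicle-treated controls, is the read-out. The test organism is a yeast strain with defined genetic alterations, cln2 rad14.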
Test [5] is described as follows: NCI Yeast Anticancer Drug Screen. Data for the bub3 strain (AID 167). The following applies: S. cerevisiae bub3 mutant strain, stronger effect = higher value; at 50.0 µM unless noted. The essentials:
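Inhibition values come from growth of compound-treated mutant yeast normalised to vehicle-treated controls.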

The nature of test [6]: NCI Yeast Anticancer Drug Screen. Data for the mlh1 rad18 strain (AID 175). The note with it: S. cerevisiae mlh1 rad18 strain growth inhibition, stronger effect = higher value; at 50.0 µM unless noted. The essentials:
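Cells of a genetically altered yeast strain, deficient in DNA damage repair, were treated with compound. Their growth was then compared with that of vehicle-treated cultures to give inhibition.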

These results are taken from PubChem BioAssay (NCI).

“And” between values parts separate entries of the source, which are not always exact repeats. Equal values may be shown once. Compounds without any hit were thinned out: in the full panel of roughly 79,000, 15% have a hit. A number with no mark means an inactive call. The source made the active and inactive calls. No stated cut-off is given here; in the data, active means growth inhibition above about 70%; inactive means the rest.

As for `CC(=O)OC1CCC2(C)C(CCC3(C)C2C(=O)C=C2C4CC(C)(C(=O)O)CCC4(C)CCC23C)C1(C)C` (centres undefined), the growth inhibition was -3.8% in test [1]; -9.5% in test [2]; -13% in test [3]; -4.25% in test [4]; -5.75% in test [5]; -8.5% in test [6].

As for `CS(C)=C(C(=O)c1ccccc1)/C(=C/C(=O)c1ccccc1)c1ccccc1`, the growth inhibition in test [1] is 21.5%; in test [2], 26.2%; in test [3] it was 65%; in test [4], 36%; in test [5], 43.6%; in test [6], 79% (active).

As to `C=CCCCC1CCCNC1=S` (centres undefined), the growth inhibition in test [1] was 8.3%; in test [2], 6.1%; in test [3], 20.4%; in test [4] it was 12.6%; in test [5], 28.9%; in test [6], 20.9%.

As for `COCC(Br)C(OC)OC` (centres undefined), the growth inhibition in test [1] was 37.5%; in test [2] it was 9.1%; in test [3] it was 58.9%; in test [4], -1.05%; in test [5], 5.75%; in test [6], 68.3%.

Regarding `O=NN1C(c2ccccc2)CNC(=O)CC1c1ccccc1` (centres undefined), the growth inhibition is -27% in test [1]; -1.4% in test [2]; -1.65% in test [3]; -8% in test [4]; 20.6% in test [5]; -18.2% in test [6].

As for `Cc1ccc(OCCC(=O)N(C)C)cc1`, the growth inhibition in test [1] is 5.05%; in test [2], 2.9%; in test [3], -8.25%; in test [4], -10%; in test [5], 4.2%; in test [6], 10.9%.

With `CCn1c(=O)n(Cc2ccccc2)c(=O)c2ccccc21`, the growth inhibition was 19.6% in test [1]; 8.95% in test [2]; 24.8% in test [3]; 10.8% in test [4]; -4.7% in test [5]; 30.3% in test [6].

Consider `CCCCCCCCCCCCCCCCC(C(=O)O)C(O)(CC(=O)O)C(=O)O` (centres undefined), for which the growth inhibition in test [1] was 2.8% and 41.7%; in test [2], -14.7% and 16.6%; in test [3], 14.5% and 43.4%; in test [4] it was -10.7% and 16.6%; in test [5], -7.9% and 33.4%; in test [6], 7.25% and 31.6%.

For the molecule `CC(O)C(=O)N(CCO)c1ccccc1` (centres undefined), the growth inhibition is 13.4% in test [1]; 1.2% in test [2]; -5.5% in test [3]; 3.25% in test [4]; 2.2% in test [5]; -21.4% in test [6].

`O=C(O)CCc1cnc[nH]1`: the growth inhibition in test [1] is -0.7%; in test [2], -1.8%; in test [3] it was 1.2%; in test [4], 22.5%; in test [5] it was 14.6%; in test [6], 2.3%.

As to `COc1ccc2c3c([nH]c2c1N)C(C)NCC3` (centres undefined), the growth inhibition in test [1] was -11.4%; in test [2], -18.9%; in test [3] it was 4.2%; in test [4], 13.3%; in test [5], -18.3%; in test [6] it was 0.4%.

On to `CS(=O)(=O)c1ccc(/C(=N/N)c2ccccc2)cc1`, for which the growth inhibition in test [1] was 1.65%; in test [2], 9.65%; in test [3], 9.2%; in test [4] it was 28.2%; in test [5], 13.5%; in test [6] it was 17.4%.

In the case of `C(CCC1CO1)CC1CO1` (centres undefined), the growth inhibition was 3.25% in test [1]; -21.1% in test [2]; -31.6% in test [3]; -27.2% in test [4]; -5.45% in test [5]; -22.8% in test [6].

In the case of `C=CCOC(=O)CCCC1=NC2=CC=CC3=NC(C)=NC(=N1)N23`, the growth inhibition in test [1] is -1.1%; in test [2], 2.35%; in test [3] it was 1.45%; in test [4], 12.2%; in test [5], -17.3%; in test [6], 1.2%.

For the molecule `CCOC(=O)C(C)NC(=O)C(C)NC(=O)C(C)NC(=O)C(C)NC(=O)C(C)NC(=O)OCc1ccccc1` (centres undefined), the growth inhibition in test [1] was 87.1% (active); in test [2] it was 85.8% (active); in test [3] it was 7.15%; in test [4], -0.35%; in test [5], 15.7%; in test [6], -46.8%.

As to `COc1cc(/C=C/C(=O)c2sc(Nc3ccccc3)nc2C)ccc1O`, the growth inhibition was 27.8% in test [1]; 2.8% in test [2]; 13.2% in test [3]; 0.85% in test [4]; 19% in test [5]; 28% in test [6].

Regarding `CCCCOC(=O)COc1c(Cl)ccc(Cl)c1Cl`, the growth inhibition in test [1] was 6.95%; in test [2], -0.75%; in test [3], 7%; in test [4], -3.5%; in test [5] it was 11.3%; in test [6], 6.7%.

Regarding `CCOc1ccc2c(c1)S(=O)(=O)OC2=O`, the growth inhibition in test [1] is -11.1%; in test [2], 0.6%; in test [3], 7%; in test [4], 25.6%; in test [5], 5.2%; in test [6] it was 2.35%.

On to `O=C1c2c(ccc3c2CCCC3)CC1Cc1ccc2c(c1)CCCC2` (centres undefined), for which the growth inhibition in test [1] is -22%; in test [2] it was -15.2%; in test [3], -18.8%; in test [4] it was -25.1%; in test [5], -17.4%; in test [6], -37.7%.

`CCN(CC)CCOc1ccc(N2C(=O)c3cc(OC)c(OC)cc3C2=O)cc1`: the growth inhibition in test [1] was -23.4%; in test [2], -19%; in test [3] it was -14.9%; in test [4], 5.25%; in test [5], -32.1%; in test [6], -34.5%.

`CCCCCCCC/C=C\CCCCCCCC(=O)NC(C)(C)C(=O)O`: the growth inhibition in test [1] was -16.2%; in test [2] it was -15.7%; in test [3], -9.5%; in test [4], 62.6%; in test [5], 32.2%; in test [6], -36.4%.

For `CC1NC(=O)OC12CCCCC2` (centres undefined), the growth inhibition in test [1] is 16.4%; in test [2], -3.55%; in test [3], -2.95%; in test [4], -27.6%; in test [5] it was -7.5%; in test [6], -30.4%.

With `O=[N+]([O-])c1cc(COc2ccc(Cl)c(Cl)c2)ccc1Cl`, the growth inhibition in test [1] was 1.8%; in test [2] it was 30.3%; in test [3] it was 38.5%; in test [4], -0.95%; in test [5], 46.4%; in test [6] it was 35.8%.

Consider `COc1ccc(NC(=O)C(C)Oc2ccc(OCC3CCCCC3)cc2)cc1` (centres undefined), for which the growth inhibition in test [1] is -22.9%; in test [2] it was -40.5%; in test [3], -42%; in test [4], -26.1%; in test [5], -56.9%; in test [6] it was -29.6%.

Turning to `CCCOCC[N+](C)(C)C`, the growth inhibition in test [1] is 1.65%; in test [2], -21.9%; in test [3], 8.65%; in test [4], -34.5%; in test [5], -8.9%; in test [6] it was -8.9%.

On to `O=[N+]([O-])c1ccc(-n2nnc(C3=NCCCN3)c2-c2ccc(Cl)cc2)cc1`, for which the growth inhibition in test [1] was -11.3%; in test [2], -8.1%; in test [3], -5.75%; in test [4] it was 8.6%; in test [5], 5.55%; in test [6], -19.6%.

Consider `Cc1ccc(OS(=O)(=O)c2cccc(S(=O)(=O)Oc3ccc(C)cc3)c2)cc1`, for which the growth inhibition in test [1] is 19.9%; in test [2] it was 3.35%; in test [3], 8.9%; in test [4], 7.7%; in test [5], 9.45%; in test [6], 6.15%.

Regarding `CC(=O)N1C(=O)C2(c3ccccc31)c1cccc3c1C(=C1C(=O)OC(=O)C12)C(=O)N3C(C)=O` (centres undefined), the growth inhibition in test [1] was 64.5%; in test [2], 22.4%; in test [3], 52.3%; in test [4], 9.55%; in test [5], 8.85%; in test [6] it was 48.1%.

With `CCN(CC)c1ccc2cc(C(=O)NCc3ccccc3)c(=N)oc2c1`, the growth inhibition in test [1] was 9.7%; in test [2], 15.8%; in test [3], -15.8%; in test [4], 3.45%; in test [5], -38%; in test [6], 7.35%.

`Cc1ccc(Cl)cc1NC(=O)Nc1ccccc1Cl`: the growth inhibition is 11.5% in test [1]; 12.2% in test [2]; 6.05% in test [3]; -12.2% in test [4]; 8.85% in test [5]; -11% in test [6].

On to `COc1cccc(C#CC(=O)O)c1`, for which the growth inhibition in test [1] is -25.6%; in test [2], -20.9%; in test [3] it was -18.9%; in test [4], -5.35%; in test [5], -21.9%; in test [6], -11.6%.

With `Clc1ccc2[nH]ncc2c1`, the growth inhibition in test [1] was 8.9%; in test [2], -36.1%; in test [3], -5.9%; in test [4], -7.95%; in test [5], 7.55%; in test [6], 18.1%.

For the molecule `CCOC=Nc1ccc(-n2cnc3c(Cl)ncnc32)cc1C`, the growth inhibition is 1.1% in test [1]; -4.45% in test [2]; -16.6% in test [3]; -6.2% in test [4]; -1% in test [5]; -17.2% in test [6].

Regarding `CCCCCSC(=O)C(N)=O`, the growth inhibition was 10.9% in test [1]; 7.45% in test [2]; 6.7% in test [3]; -25.8% in test [4]; -7.45% in test [5]; 4% in test [6].

As for `CSCCC(Nc1ccc([N+](=O)[O-])cc1[N+](=O)[O-])C(=O)O` (centres undefined), the growth inhibition is 9.55% in test [1]; 7.25% in test [2]; 34.4% in test [3]; 18.1% in test [4]; 17.9% in test [5]; -18.1% in test [6].

Regarding `COc1ccc(C(=O)CC(c2ccccc2)C(C#N)c2ccccc2)cc1` (centres undefined), the growth inhibition was 1.8% and -5.7% in test [1]; 5.6% and -8.55% in test [2]; -6.2% and 26.1% in test [3]; -107% and -72.5% in test [4]; 8.95% and -5.05% in test [5]; -7% and 8.5% in test [6].

Take `CS(C)=NC(=Nc1ccccc1)c1ccccc1`: the growth inhibition is 6.9% in test [1]; 9.6% in test [2]; -12% in test [3]; -26.4% in test [4]; 9.7% in test [5]; 2.05% in test [6].

Regarding `CC(=O)Nc1ccn(C2OC(CO)C(O)C2O)c(=O)n1` (centres undefined), the growth inhibition is -3.6% in test [1]; 26.9% in test [2]; 0.05% in test [3]; 31.1% in test [4]; -11.6% in test [5]; 8.3% in test [6].

As for `Oc1c(CN2CCOCC2)ccc(CN2CCOCC2)c1O`, the growth inhibition is 13.4% in test [1]; 17.3% in test [2]; -14.1% in test [3]; 4.55% in test [4]; 16.1% in test [5]; 35.5% in test [6].
